According to PubChem BioAssay (NCI):
This is part of a sample that, as a whole, favours compounds with a hit. Of some 79,000 tested, about 15% had one in any assay. The source made the active and inactive calls. No stated cut-off is given here; in the data, active means growth inhibition above about 70%; inactive means the rest.

What was measured:
[1] = NCI Yeast Anticancer Drug Screen. Data for the rad52 strain (AID 147);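 further: 0% = growth of vehicle-treated control cultures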; details: S. cerevisiae rad52 mutant growth inhibition, hits give high values
Summary of the method: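 Compounds are applied to a genetically defined yeast strain lacking normal DNA damage repair, and inhibition of growth is expressed relative to cultures given vehicle only.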

[2] = NCI Yeast Anticancer Drug Screen. Data for the wt1 strain (AID 149);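 further: 0% = growth of vehicle-treated wt1 cultures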; details: S. cerevisiae wt1 strain (SPY 50644) growth inhibition, hits give high values
Summary of the method: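 Using yeast strain wt1, compound-induced growth inhibition was determined against vehicle-treated cultures.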

[3] = NCI Yeast Anticancer Drug Screen. Data for the rad50EPP+ strain (AID 151);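 further: 0% = growth of vehicle-treated control cultures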; details: S. cerevisiae rad50 mutant strain, hits give high values
Summary of the method: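 Compounds were applied to the rad50EPP+ yeast strain, which bears a defined DNA repair alteration, and growth inhibition was determined relative to vehicle-treated cultures.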

[4] = NCI Yeast Anticancer Drug Screen. Data for the mgt1 strain (AID 153); details: S. cerevisiae mgt1 mutant growth inhibition, hits give high values
Summary of the method: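 Strain: mgt1 yeast, one of a set carrying defined DNA damage repair or cell cycle control alterations. Compound-treated growth compared with vehicle.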

[5] = NCI Yeast Anticancer Drug Screen. Data for the rad50 strain (AID 155);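 further: 0% = growth of vehicle-only cultures of the same strain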; details: S. cerevisiae rad50 strain growth inhibition, hits give high values
Summary of the method: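 Relative growth inhibition (compound vs vehicle) was measured in yeast with a defined repair-gene alteration.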

[6] = NCI Yeast Anticancer Drug Screen. Data for the mec2-1 strain (AID 157); details: S. cerevisiae mec2-1 strain, hits give high values
Summary of the method: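 Strain: mec2-1 (DNA repair/cell cycle alteration). Compound exposure, then growth measured; inhibition expressed relative to vehicle.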

[7] = NCI Yeast Anticancer Drug Screen. Data for the rad14 strain (AID 159);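 further: 0% = growth of vehicle-treated control cultures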; details: S. cerevisiae rad14 strain growth inhibition, hits give high values
Summary of the method: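 Screen for anticancer potential: a yeast strain altered in DNA damage repair is grown with compound, and reduced growth is quantified against vehicle controls.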

[8] = NCI Yeast Anticancer Drug Screen. Data for the sgs1 mgt1 strain (AID 161);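 further: 0% = growth of cultures given vehicle only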; details: S. cerevisiae sgs1 mgt1 strain, hits give high values
Summary of the method: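 Inhibition of yeast growth, normalised to vehicle-treated controls, is reported for a strain bearing genetic alterations in DNA damage repair.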

[9] = NCI Yeast Anticancer Drug Screen. Data for the CLN2oe strain (AID 163);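 further: 0% = growth of vehicle-only control cultures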; details: S. cerevisiae CLN2oe strain, hits give high values
Summary of the method: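 Growth of a genetically modified yeast strain is measured after compound exposure and compared with cultures given vehicle alone.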

[10] = NCI Yeast Anticancer Drug Screen. Data for the cln2 rad14 strain (AID 165);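 further: 0% = growth equal to vehicle treated cultures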; details: S. cerevisiae cln2 rad14 strain, hits give high values
Summary of the method: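 Compounds are applied to the cln2 rad14 yeast strain, and growth is then compared with that of vehicle-treated cultures to give inhibition.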

[11] = NCI Yeast Anticancer Drug Screen. Data for the bub3 strain (AID 167); details: S. cerevisiae bub3 mutant strain, hits give high values
Summary of the method: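 Screening used yeast with an engineered genetic alteration affecting cell cycle control. Compound-exposed cultures were compared with vehicle cultures, and reduced growth was taken as inhibition.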

[12] = NCI Yeast Anticancer Drug Screen. Data for the wt2 strain (AID 169);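 further: 0% = growth of vehicle-treated yeast cultures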; details: S. cerevisiae wt2 strain growth inhibition, hits give high values
Summary of the method: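 This strain belongs to a panel of yeast strains with defined genetic alterations in DNA damage repair or cell cycle control. Compounds are applied, and growth inhibition is measured against vehicle-treated cultures.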

[13] = NCI Yeast Anticancer Drug Screen. Data for the mlh1 strain (AID 171);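 further: 0% = growth of vehicle-treated control cultures of the same strain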; details: S. cerevisiae mlh1 strain growth inhibition, hits give high values
Summary of the method: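 Growth of the mutant yeast strain after compound exposure, expressed as inhibition relative to vehicle-only controls.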

[14] = NCI Yeast Anticancer Drug Screen. Data for the sgs1 strain (AID 173);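 further: 0% = growth of vehicle-only control cultures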; details: S. cerevisiae sgs1 mutant, hits give high values
Summary of the method: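 Growth of a yeast strain bearing a defined genetic alteration is measured after compound treatment. Inhibition is expressed relative to vehicle-only controls.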

[15] = NCI Yeast Anticancer Drug Screen. Data for the mlh1 rad18 strain (AID 175); details: S. cerevisiae mlh1 rad18 strain growth inhibition, hits give high values
Summary of the method: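 Read-out is yeast growth inhibition, calculated against vehicle-only controls. The compound was applied to a strain engineered with DNA damage repair alterations.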

[16] = NCI Yeast Anticancer Drug Screen. Data for the rad18 strain (AID 177); details: S. cerevisiae rad18 mutant growth inhibition, hits give high values
Summary of the method: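 Growth of the mutant yeast strain after compound exposure, normalised to vehicle-only cultures.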

[17] = at 5.0 µM (retest, dose inferred, filed as 0.5)
[18] = at 50.0 µM (retest, dose inferred, filed as 5.0)

Measured: growth inhibition

COc1cccc(C(NC2=NCCC=N2)c2cc3c(cc2O)OCO3)c1O (stereo unspecified)
inactive: [1]; at 1.2 µM -1% | [1]; at 3.7 µM 2% | [1]; at 11.0 µM 21% | [1]; at 33.0 µM 56% | [1]; at 100.0 µM 66% | [2]; at 1.2 µM -2% | [2]; at 3.7 µM -4% | [2]; at 11.0 µM 2% | [2]; at 33.0 µM 5% | [2]; at 100.0 µM 8% | [3]; at 1.2 µM -9% | [3]; at 3.7 µM -9% | [3]; at 11.0 µM -4% | [3]; at 33.0 µM 6% | [3]; at 100.0 µM 9% | [4]; at 1.2 µM -1% | [4]; at 3.7 µM -5% | [4]; at 11.0 µM 12% | [4]; at 33.0 µM -22% | [4]; at 100.0 µM 10% | [5]; at 1.2 µM -1% | [5]; at 3.7 µM -1% | [5]; [17] -11% | [5]; at 11.0 µM -36% | [5]; at 33.0 µM 26% | [5]; at 50.0 µM 41.8% | [5]; at 100.0 µM 39% | [6]; at 1.2 µM 1% | [6]; at 3.7 µM -3% | [6]; [17] -20% | [6]; at 11.0 µM 7% | [6]; at 33.0 µM 15% | [6]; [18] 61% | [6]; at 50.0 µM 23.6% | [6]; at 100.0 µM 22% | [7]; at 1.2 µM 6% | [7]; at 3.7 µM 5% | [7]; at 11.0 µM 8% | [7]; at 33.0 µM 12% | [7]; at 100.0 µM 29% | [8]; [17] -47% | [9]; at 1.2 µM -2% | [9]; at 3.7 µM -8% | [9]; at 11.0 µM -1% | [9]; at 33.0 µM 4% | [9]; at 100.0 µM 21% | [10]; [17] 26% | [10]; [18] 13% | [10]; at 50.0 µM 44.6% | [11]; at 1.2 µM -9% | [11]; at 3.7 µM -3% | [11]; [17] -57% | [11]; at 11.0 µM -3% | [11]; at 33.0 µM -1% | [11]; at 50.0 µM 37.5% | [11]; at 100.0 µM 5% | [12]; at 1.2 µM 0% | [12]; at 3.7 µM 1% | [12]; at 11.0 µM 5% | [12]; at 33.0 µM 18% | [12]; at 100.0 µM 25% | [13]; at 1.2 µM -4% | [13]; at 3.7 µM -3% | [13]; at 11.0 µM 2% | [13]; at 33.0 µM 3% | [13]; at 100.0 µM 4% | [14]; at 1.2 µM 4% | [14]; at 3.7 µM 6% | [14]; at 11.0 µM 21% | [14]; at 33.0 µM 46% | [14]; at 100.0 µM 57% | [15]; [17] -31% | [15]; at 50.0 µM 49.2% | [16]; at 1.2 µM -2% | [16]; at 3.7 µM 0% | [16]; at 11.0 µM 9% | [16]; at 33.0 µM 23% | [16]; at 100.0 µM 56%
active: [5]; [18] 72% | [8]; [18] 77% | [8]; at 50.0 µM 72.3% | [11]; [18] 73% | [15]; [18] 72%

Cc1cc(OCc2nc(N)nc(N)c2-c2ccc(Cl)c(Cl)c2)ccc1[N+](=O)[O-]
inactive: [1]; at 1.2 µM 0% | [1]; at 3.7 µM 1% | [1]; at 11.0 µM 0% | [1]; at 33.0 µM -1% | [1]; at 100.0 µM -2% | [2]; at 1.2 µM 1% | [2]; at 3.7 µM 1% | [2]; at 11.0 µM 3% | [2]; at 33.0 µM 3% | [2]; at 100.0 µM 4% | [3]; at 1.2 µM -1% | [3]; at 3.7 µM -3% | [3]; at 11.0 µM -1% | [3]; at 33.0 µM -1% | [3]; at 100.0 µM -1% | [4]; at 1.2 µM 2% | [4]; at 3.7 µM 5% | [4]; at 11.0 µM 2% | [4]; at 33.0 µM 1% | [4]; at 100.0 µM 10% | [5]; at 1.2 µM 0% | [5]; at 3.7 µM 6% | [5]; [17] 51% | [5]; at 11.0 µM -3% | [5]; at 33.0 µM 2% | [5]; at 100.0 µM 2% | [6]; at 1.2 µM 2% | [6]; at 3.7 µM 3% | [6]; [17] 48% | [6]; at 11.0 µM 0% | [6]; at 33.0 µM 3% | [6]; at 100.0 µM -10% | [7]; at 1.2 µM -1% | [7]; at 3.7 µM 8% | [7]; at 11.0 µM 3% | [7]; at 33.0 µM 3% | [7]; at 100.0 µM 3% | [8]; [17] 54% | [9]; at 1.2 µM 0% | [9]; at 3.7 µM 2% | [9]; at 11.0 µM 0% | [9]; at 33.0 µM 4% | [9]; at 100.0 µM 6% | [10]; [17] -1% | [10]; [18] 30% | [11]; at 1.2 µM 0% | [11]; at 3.7 µM -1% | [11]; [17] -9% | [11]; at 11.0 µM 0% | [11]; at 33.0 µM -2% | [11]; [18] 53% | [11]; at 100.0 µM 20% | [12]; at 1.2 µM 2% | [12]; at 3.7 µM 4% | [12]; at 11.0 µM 4% | [12]; at 33.0 µM 4% | [12]; at 100.0 µM 5% | [13]; at 1.2 µM 0% | [13]; at 3.7 µM 0% | [13]; at 11.0 µM 0% | [13]; at 33.0 µM -1% | [13]; at 100.0 µM 13% | [14]; at 1.2 µM -1% | [14]; at 3.7 µM -3% | [14]; at 11.0 µM -2% | [14]; at 33.0 µM -1% | [14]; at 100.0 µM 0% | [15]; [17] 26% | [16]; at 1.2 µM -3% | [16]; at 3.7 µM -4% | [16]; at 11.0 µM -8% | [16]; at 33.0 µM -15% | [16]; at 100.0 µM -23%
active: [5]; [18] 84% | [5]; at 50.0 µM 98.7% | [6]; [18] 87% | [6]; at 50.0 µM 95.8% | [8]; [18] 75% | [8]; at 50.0 µM 98.7% | [10]; at 50.0 µM 95% | [11]; at 50.0 µM 79.9% | [15]; [18] 85% | [15]; at 50.0 µM 98.5%
